# Reference: PubChem BioAssay (NCI)
# The panel holds about 79,000 compounds, 15% with a hit somewhere; the sample as a whole holds those more often. Unmarked numbers belong to inactive results. Calls of active or inactive are those of the source. Rule as the data show it: active = growth inhibition above about 70%; inactive = the rest.
# What was measured:
# [1] = NCI Yeast Anticancer Drug Screen. Data for the rad52 strain (AID 147);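 also: 0% = growth of vehicle-treated control cultures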; conditions: S. cerevisiae rad52 mutant growth inhibition, hits give high values
# How it was run: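 Measured: yeast growth inhibition. System: strain with a defined DNA damage repair alteration. Reference: vehicle-treated control cultures.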
# [2] = NCI Yeast Anticancer Drug Screen. Data for the wt1 strain (AID 149);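 also: 0% = growth of vehicle-treated wt1 cultures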; conditions: S. cerevisiae wt1 strain (SPY 50644) growth inhibition, hits give high values
# How it was run: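 Readout: yeast growth inhibition, normalised to vehicle controls, in the wt1 strain exposed to test compounds.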
# [3] = NCI Yeast Anticancer Drug Screen. Data for the rad50EPP+ strain (AID 151);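 also: 0% = growth of vehicle-treated control cultures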; conditions: S. cerevisiae rad50 mutant strain, hits give high values
# How it was run: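 One strain with a rad50 alteration (rad50EPP+) was compound-treated, its growth then compared to that of vehicle controls.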
# [4] = NCI Yeast Anticancer Drug Screen. Data for the mgt1 strain (AID 153); conditions: S. cerevisiae mgt1 mutant growth inhibition, hits give high values
# How it was run: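 After exposure of the mgt1 yeast mutant to compound, growth was measured and reported as inhibition compared with vehicle controls.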
# [5] = NCI Yeast Anticancer Drug Screen. Data for the rad50 strain (AID 155);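 also: 0% = growth of vehicle-only cultures of the same strain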; conditions: S. cerevisiae rad50 strain growth inhibition, hits give high values
# How it was run: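 Compounds were tested on a yeast strain with an engineered DNA damage repair alteration; the reported value is growth inhibition normalised to vehicle treatment.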
# [6] = NCI Yeast Anticancer Drug Screen. Data for the mec2-1 strain (AID 157); conditions: S. cerevisiae mec2-1 strain, hits give high values
# How it was run: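 Test agents were screened against the mec2-1 yeast strain, with defined DNA repair or cell cycle alteration. Growth was scored as inhibition against vehicle-only controls.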
# [7] = NCI Yeast Anticancer Drug Screen. Data for the rad14 strain (AID 159);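 also: 0% = growth of vehicle-treated control cultures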; conditions: S. cerevisiae rad14 strain growth inhibition, hits give high values
# How it was run: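 Compound-treated yeast with a defined DNA-repair lesion; growth inhibition normalised to vehicle-treated cultures.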
# [8] = NCI Yeast Anticancer Drug Screen. Data for the sgs1 mgt1 strain (AID 161);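 also: 0% = growth of cultures given vehicle only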; conditions: S. cerevisiae sgs1 mgt1 strain, hits give high values
# How it was run: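 Test agents were incubated with a DNA-repair-mutant yeast strain. Growth was then read and compared against vehicle-treated controls.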
# [9] = NCI Yeast Anticancer Drug Screen. Data for the CLN2oe strain (AID 163);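 also: 0% = growth of vehicle-only control cultures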; conditions: S. cerevisiae CLN2oe strain, hits give high values
# How it was run: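 Here, growth inhibition in a cell-cycle-altered yeast strain after compound exposure was quantified against vehicle control growth.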
# [10] = NCI Yeast Anticancer Drug Screen. Data for the cln2 rad14 strain (AID 165);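 also: 0% = growth equal to vehicle treated cultures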; conditions: S. cerevisiae cln2 rad14 strain, hits give high values
# How it was run: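 Growth of compound-exposed yeast (cln2 rad14 genotype) measured and expressed as inhibition relative to vehicle.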
# [11] = NCI Yeast Anticancer Drug Screen. Data for the bub3 strain (AID 167); conditions: S. cerevisiae bub3 mutant strain, hits give high values
# How it was run: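 Growth of a checkpoint-deficient yeast mutant is measured after compound exposure. Values represent inhibition relative to vehicle.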
# [12] = NCI Yeast Anticancer Drug Screen. Data for the wt2 strain (AID 169);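 also: 0% = growth of vehicle-treated yeast cultures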; conditions: S. cerevisiae wt2 strain growth inhibition, hits give high values
# How it was run: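 Genetically defined yeast strains from a DNA-repair/cell-cycle panel were used. Compound-exposed yeast growth was measured, and the inhibition was calculated relative to vehicle treatment.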
# [13] = NCI Yeast Anticancer Drug Screen. Data for the mlh1 strain (AID 171);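 also: 0% = growth of vehicle-treated control cultures of the same strain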; conditions: S. cerevisiae mlh1 strain growth inhibition, hits give high values
# How it was run: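 Here the genetically defined yeast mutant is grown with each compound, and the extent to which its growth falls below that of vehicle-exposed cells is reported.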
# [14] = NCI Yeast Anticancer Drug Screen. Data for the sgs1 strain (AID 173);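 also: 0% = growth of vehicle-only control cultures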; conditions: S. cerevisiae sgs1 mutant, hits give high values
# How it was run: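 Relative growth inhibition, referenced to vehicle, was determined in a yeast strain with a defined alteration affecting DNA damage repair or cell cycle control after compound exposure.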
# [15] = NCI Yeast Anticancer Drug Screen. Data for the mlh1 rad18 strain (AID 175); conditions: S. cerevisiae mlh1 rad18 strain growth inhibition, hits give high values
# How it was run: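 In this whole-cell yeast screen, a strain with altered DNA damage repair is challenged with compound, and its growth is measured against matched vehicle-treated controls.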
# [16] = NCI Yeast Anticancer Drug Screen. Data for the rad18 strain (AID 177); conditions: S. cerevisiae rad18 mutant growth inhibition, hits give high values
# How it was run: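 Screen uses a yeast strain with a defined lesion in DNA damage repair; compound effect is read as loss of growth compared to untreated vehicle cultures.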
# [17] = at 5.0 µM (retest, dose inferred, filed as 0.5)
# [18] = at 50.0 µM (retest, dose inferred, filed as 5.0)
compound,measurement,setting,value
Nc1ccn(C2OC(CO)C3[O][Sn]([c]4ccccc4)([c]4ccccc4)[O]C32)c(=O)n1 (stereo not drawn),growth inhibition,[1]; at 1.2 µM,3%
same,growth inhibition,[1]; at 3.7 µM,3%
same,growth inhibition,[1]; at 11.0 µM,21%
same,growth inhibition,[1]; at 33.0 µM,46%
same,growth inhibition,[1]; at 100.0 µM,84% (active)
same,growth inhibition,[2]; at 1.2 µM,-1%
same,growth inhibition,[2]; at 3.7 µM,-1%
same,growth inhibition,[2]; at 11.0 µM,1%
same,growth inhibition,[2]; at 33.0 µM,9%
same,growth inhibition,[2]; at 100.0 µM,53%
same,growth inhibition,[3]; at 1.2 µM,1%
same,growth inhibition,[3]; at 3.7 µM,-5%
same,growth inhibition,[3]; at 11.0 µM,-1%
same,growth inhibition,[3]; at 33.0 µM,6%
same,growth inhibition,[3]; at 100.0 µM,13%
same,growth inhibition,[4]; at 1.2 µM,7%
same,growth inhibition,[4]; at 3.7 µM,3%
same,growth inhibition,[4]; at 11.0 µM,-3%
same,growth inhibition,[4]; at 33.0 µM,30%
same,growth inhibition,[4]; at 100.0 µM,85% (active)
same,growth inhibition,[5]; at 1.2 µM,4%
same,growth inhibition,[5]; at 3.7 µM,-1%
same,growth inhibition,[5]; [17],-5%
same,growth inhibition,[5]; at 11.0 µM,26%
same,growth inhibition,[5]; at 33.0 µM,61%
same,growth inhibition,[5]; [18],51%
same,growth inhibition,[5]; at 50.0 µM,95.4% (active)
same,growth inhibition,[5]; at 100.0 µM,84% (active)
same,growth inhibition,[6]; at 1.2 µM,0%
same,growth inhibition,[6]; at 3.7 µM,3%
same,growth inhibition,[6]; [17],-6%
same,growth inhibition,[6]; at 11.0 µM,4%
same,growth inhibition,[6]; at 33.0 µM,17%
same,growth inhibition,[6]; [18],34%
same,growth inhibition,[6]; at 50.0 µM,95.5% (active)
same,growth inhibition,[6]; at 100.0 µM,52%
same,growth inhibition,[7]; at 1.2 µM,1%
same,growth inhibition,[7]; at 3.7 µM,1%
same,growth inhibition,[7]; at 11.0 µM,3%
same,growth inhibition,[7]; at 33.0 µM,22%
same,growth inhibition,[7]; at 100.0 µM,78% (active)
same,growth inhibition,[8]; [17],-12%
same,growth inhibition,[8]; [18],65%
same,growth inhibition,[8]; at 50.0 µM,86.2% (active)
same,growth inhibition,[9]; at 1.2 µM,1%
same,growth inhibition,[9]; at 3.7 µM,-1%
same,growth inhibition,[9]; at 11.0 µM,9%
same,growth inhibition,[9]; at 33.0 µM,11%
same,growth inhibition,[9]; at 100.0 µM,60%
same,growth inhibition,[10]; [17],-26%
same,growth inhibition,[10]; [18],-9%
same,growth inhibition,[10]; at 50.0 µM,92.1% (active)
same,growth inhibition,[11]; at 1.2 µM,1%
same,growth inhibition,[11]; at 3.7 µM,1%
same,growth inhibition,[11]; [17],-18%
same,growth inhibition,[11]; at 11.0 µM,3%
same,growth inhibition,[11]; at 33.0 µM,19%
same,growth inhibition,[11]; [18],41%
same,growth inhibition,[11]; at 50.0 µM,95.9% (active)
same,growth inhibition,[11]; at 100.0 µM,75% (active)
same,growth inhibition,[12]; at 1.2 µM,0%
same,growth inhibition,[12]; at 3.7 µM,0%
same,growth inhibition,[12]; at 11.0 µM,5%
same,growth inhibition,[12]; at 33.0 µM,31%
same,growth inhibition,[12]; at 100.0 µM,79% (active)
same,growth inhibition,[13]; at 1.2 µM,-1%
same,growth inhibition,[13]; at 3.7 µM,0%
same,growth inhibition,[13]; at 11.0 µM,6%
same,growth inhibition,[13]; at 33.0 µM,33%
same,growth inhibition,[13]; at 100.0 µM,70% (active)
same,growth inhibition,[14]; at 1.2 µM,0%
same,growth inhibition,[14]; at 3.7 µM,0%
same,growth inhibition,[14]; at 11.0 µM,9%
same,growth inhibition,[14]; at 33.0 µM,44%
same,growth inhibition,[14]; at 100.0 µM,89% (active)
same,growth inhibition,[15]; [17],-22%
same,growth inhibition,[15]; [18],87% (active)
same,growth inhibition,[15]; at 50.0 µM,95.2% (active)
same,growth inhibition,[16]; at 1.2 µM,3%
same,growth inhibition,[16]; at 3.7 µM,8%
same,growth inhibition,[16]; at 11.0 µM,27%
same,growth inhibition,[16]; at 33.0 µM,67%
same,growth inhibition,[16]; at 100.0 µM,88% (active)
